Screening results: PubChem, National Center for Advancing Translational Sciences (NCATS)
The sample as a whole holds a higher share of hits than the screen did.
Pf Dd2 growth: qHTS Primary assay for Inhibitors of Plasmodium falciparum Dd2 growth in vitro; P. falciparum Dd2 growth, SYBR Green, 72 h; Potency, µM (titrated, usually from 28.9 µM), usual class: inhibitors; 120,000 tested, 4.3% active; AID 1347417, 2020; active = well fitted inhibition curve with a large enough effect; note: nearly all actives have a fitted effect of over 65% in size
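Readout: SYBR Green fluorescence, 485 nm excitation, 535 nm emission, after ~16 h lysis at 37C. Before that, Dd2-infected red cells (2.5% hematocrit) grew 72 h with compound, 29 uM top final concentration.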
Large screens that a line does not name were inactive.

O=C1[C@@H]2C[C@@H](O)CN2C2(CN(Cc3cccc(OC(F)(F)F)c3)C2)C(=O)N1Cc1ccccc1F	none
COc1ccc(C2C(C(=O)Nc3cccnc3)=C(C)Nc3nc(-c4ccccc4)nn32)cc1OC (stereo not drawn)	none
COc1cccc(N2C(=O)NC(=NC3CCCC3)C23CCCN(C(=O)c2ccc(C)cc2)C3)c1 (stereo not drawn)	none
CS(=O)(=O)N1CCC2(CCC(=O)N(CC3CCCO3)C2)CC1 (stereo not drawn)	none
COc1cc(SC)ccc1C(=O)N[C@H]1C[C@@](O)(C(=O)N[C@@H](Cc2cccs2)C(N)=O)C[C@@H](O)[C@@H]1O	none
Cc1cccc(Cn2nnc(C(=O)Nc3cc(C)ccc3C)c2N)c1	Pf Dd2 growth 2µM
CN1CCN(Cc2nc(C3(O)CCN(CC4CCCCC4)CC3)cs2)CC1	Pf Dd2 growth 10µM
CCOc1cccc(C2c3c(oc4ccc(F)cc4c3=O)C(=O)N2CCc2ccc(OC)cc2)c1 (stereo not drawn)	none
CC(=O)Nc1cccc(C(=O)N2CC[C@@H](c3sccc3C)[C@H](O)C2)c1	none
COc1ccc(-c2nc3n(n2)C(c2ccccc2F)C(C(=O)Nc2cccnc2)=C(C)N3)cc1OC (stereo not drawn)	Pf Dd2 growth 10µM
COc1ccc(-c2cc3nc(C)c(CCC(=O)N4CCN(c5ccccc5)CC4)c(C)n3n2)c(OC)c1	none
CSc1ccc(CNC(=O)c2nnn3c2COC(c2ccc(F)cc2)C3)cc1 (stereo not drawn)	none
Cc1ccc(CNC(=O)C2(c3ccc(NC(=O)C4CC4)cc3)CCC2)cc1	none
CCn1c(-c2ccc(S(=O)(=O)N3CCOCC3)cc2)csc1=Nc1ccc(C)c(Cl)c1	none
COC(=O)c1cc(NC(=O)c2cc3sccc3n2Cc2ccc(Cl)cc2)cc(C(=O)OC)c1	Pf Dd2 growth 11µM
O=C1NC2(CN(C(=O)c3ccc(C(F)(F)F)cc3)C2)Oc2ccccc21	none
CNCCNC(=O)C1CCN(c2nc(-c3ccccc3)nc3c2CCC3)CC1	Pf Dd2 growth 13µM
CC(=O)N1CCOc2cc(S(=O)(=O)NC(C)c3ccccc3)c(Cl)cc21 (stereo not drawn)	none
Cc1cccc(C(=O)NCCC2CCN(C(=O)Nc3ccc(F)cc3)CC2)c1	none
CCn1nccc1C(=O)N1CCC2(CC1)c1[nH]c3ccccc3c1CCN2C	none
COC(=O)CC[C@H]1CNC(=O)[C@@H]2[C@@H](CCN2C(=O)NC(C)C)N1C	none
COc1ccc(F)cc1S(=O)(=O)N1CCC(Oc2ccc(C(N)=O)cn2)CC1	none
CN(C)Cc1cn2c(=O)n(C)cc(-c3ccc(F)c(Cl)c3)c2n1	Pf Dd2 growth 2.5µM
COc1cccc(NC(c2nnc(-c3ccccc3)o2)c2ccc(F)cc2Cl)c1 (stereo not drawn)	Pf Dd2 growth 10µM
COc1ccc(Cn2c(C3CCN(C(=O)c4ccco4)CC3)n[nH]c2=O)cc1	none
CC(CNc1nccc(C2(c3ccccc3Cl)CCNCC2)n1)CN(C)C (stereo not drawn)	none
O=C(c1ccc(Cl)cc1)N1CC(CO)C2(CCNCC2)C1 (stereo not drawn)	none
CC(C)c1ccc(CNC(=O)c2ccc3c(c2)N(C)C2CCCCN2C3=O)cc1 (stereo not drawn)	Pf Dd2 growth 2.2µM
CCOC(=O)c1c(C)[nH]c(C)c1S(=O)(=O)NCC(=O)Nc1cc(Cl)ccc1OC	none
COc1ccc(-c2nc(-c3ccccc3)c(-c3ccccc3)[nH]2)cc1Br	none
COCCN=C1Nc2ncccc2NC12CCCN(C(=O)c1cccc(OC)c1)C2 (stereo not drawn)	none
CCn1cc(S(=O)(=O)N2CCC(Cc3nncn3CC)C2)cn1 (stereo not drawn)	none
CCC(=O)N1CCC2(CC1)NCCc1c2[nH]c2ccc(OC)cc12	none
CCCc1ccc(S(=O)(=O)N2CCC(c3c[nH]c4c(C)cccc34)CC2)cc1	none
COC(=O)CNC(=O)c1cc(-c2cnccc2Cl)c2cccn2n1	none
CC(=O)c1cccc(NC(=O)c2sc3nc4c(cc3c2N)CCCC4)c1	none
CC(=O)Nc1cccc(-c2cc(-c3ccncc3)c3cncn3c2)c1	none
COc1cccc(N2CCN(C(=O)c3nn(C)c4c3CSc3ccc(C)cc3-4)CC2)c1	none
COCc1nc(-c2ccc(OC3CCN(S(=O)(=O)c4c(C)noc4C)C3)cc2)no1 (stereo not drawn)	none
CCCSCCCNC(=O)C1CCN(C(=O)c2cc3sccc3n2C)CC1	Pf Dd2 growth 14µM
Cc1cc(OCCN2CCOCC2)c(C)c2c1CC[C@@H]([C@H](C)C(=O)NCc1cccnc1)C2	none
CCn1ccn2c(-c3ccccc3)nc(C)c2c1=O	none
CCOC(=O)c1c(C)[nH]c(C)c1S(=O)(=O)N(C)CC(=O)N1CCN(c2ccc(Cl)cc2)CC1	none
CC(C)CN(Cc1cnn(C)c1)C(=O)C1CCN(C(=O)C2CCC2)CC1	none
COc1ccc2nc(C[C@@H]3C[C@@H](C(C)C)[C@H](CNCc4ccccc4OC)C=C3C)[nH]c2c1	Pf Dd2 growth 1.26µM
Cc1nc(CC2CCN(c3nccc(-c4cccnc4)n3)CC2)no1	none
COc1cccc(CCC(=O)NCCC2CCN(C(=O)Nc3ccc(C)cc3)CC2)c1	none
Cc1cn2nc(C(=O)NCc3ccccn3)cc2c(N2CCCC2)n1	none
